Experimental data as given in PubChem BioAssay AID720597 (Broad Institute, 2013).
Measured potencies and affinities stand elsewhere. Activity calls are given as the source filed them.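 How the source made its calls: active means fitted half-maximal dose no more than twice the top valid tested dose, for compounds that lower signal; inconclusive means fit invalid, or curve flat with activity between -70 and -30; inactive means potency past limit, curve flat within ±30, or signal increasing.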

Biological target: NAD-dependent protein deacylase sirtuin-5, mitochondrial (Homo sapiens) (UniProt Q9NXA8)
Assay: blockers of sirtuin-5 peptide desuccinylation – biochemical, fluorescence imaging, cherry-pick, set 6, dose response (AID 720597);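 further: lower AMC signal can also come from blocking the trypsin step; 0% = median of neutral control wells and -100% = median of positive control wells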
Settings: Purified SirT5, succinyl-peptide-AMC/trypsin fluorescence; series mostly up to 15 µM; activity change, negative = inhibition: at the top concentration

Chain of NAD-dependent protein deacylase sirtuin-5, mitochondrial (Homo sapiens) (Q9NXA8 whole entry, looked up): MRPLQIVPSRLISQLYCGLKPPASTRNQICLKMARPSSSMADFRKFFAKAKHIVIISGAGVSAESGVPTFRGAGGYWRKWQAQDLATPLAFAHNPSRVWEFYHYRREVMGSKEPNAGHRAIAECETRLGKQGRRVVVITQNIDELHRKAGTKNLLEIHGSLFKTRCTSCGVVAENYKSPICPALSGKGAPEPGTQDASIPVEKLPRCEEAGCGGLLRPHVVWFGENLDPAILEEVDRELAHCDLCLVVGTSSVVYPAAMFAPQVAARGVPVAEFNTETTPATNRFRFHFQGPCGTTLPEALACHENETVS

Activity change, negative = inhibition, inactive:
Cc1ccc(S(=O)(=O)N(C)C[C@@H]2OCCCC[C@H](C)Oc3ccc(NS(=O)(=O)c4ccc(F)cc4)cc3C(=O)N([C@@H](C)CO)C[C@H]2C)cc1 18.7%
COCC(=O)NC[C@H]1N[C@H](CO)[C@@H]1c1ccc(C2=CCCCC2)cc1 15%
Cc1ccc(S(=O)(=O)N(C)C[C@H]2OCCCC[C@@H](C)Oc3ccc(NS(=O)(=O)c4ccccc4)cc3C(=O)N([C@@H](C)CO)C[C@H]2C)cc1 -23.3%
C[C@@H]1CN([C@H](C)CO)C(=O)c2c(c3ccccc3n2C)-c2ccccc2CO[C@H]1CN(C)S(=O)(=O)c1ccc(C(F)(F)F)cc1 -8.07%
O=C(Nc1ccccc1F)N1C[C@@H]2N[C@H](C1)C2c1ccc(/C=C/c2ccccc2)cc1 (some centres not stated) -14.4%
CCCNC(=O)N1[C@@H](CO)[C@@H](c2ccccc2)C12CN(C(=O)CC1CC1)C2 4.32%
C[C@H]1CN([C@@H](C)CO)C(=O)c2cc(C#Cc3cccc(F)c3)cnc2O[C@@H]1CN(C)CC1CCCC1 -7.58%
CO[C@H]1CN(C)C(=O)c2cc(NC(=O)NC(C)C)ccc2OC[C@@H](C)N(C(=O)CC2CC2)C[C@@H]1C -9.33%
C[C@@H]1CN([C@@H](C)CO)S(=O)(=O)c2ccc(C#C[C@@H](C)O)cc2O[C@@H]1CN(C)Cc1ccc(-c2ccccc2)cc1 24.3%
COc1ccc(S(=O)(=O)N(C)C[C@H]2OCCCC[C@@H](C)Oc3ccc(NS(=O)(=O)c4ccc(C)cc4)cc3C(=O)N([C@@H](C)CO)C[C@H]2C)cc1 -14.3%
Cc1ccc(S(=O)(=O)N(C)C[C@@H]2OCCCC[C@@H](C)Oc3ccc(NS(=O)(=O)c4ccc(F)cc4)cc3C(=O)N([C@H](C)CO)C[C@H]2C)cc1 10.9%
CCC(=O)NC[C@H]1[C@@H](c2ccccc2)[C@H](CO)N1C(=O)C1CCC1 -5.07%
